Our source for the Potency values is PubChem BioAssay (NCATS).

Inconclusive results are not listed. Where a call stands in place of a potency, no number is given. Calls of active or inactive are those of the source. The call rests on the fitted dose curve; in most records, active means well fitted inhibition curve with a large enough effect; inconclusive means small, poorly fitted or top-dose-only effect; inactive means flat fitted curve, though single readings scatter.
Potency means the concentration at half of the fitted maximal effect.

This assay in a line: qHTS for Inhibitors of Plasmodium falciparum (HB3) proliferation (AID 504318). Further: nearly all actives have a fitted effect of over 60% in size. The conditions noted are these: P. falciparum HB3 in erythrocytes, SYBR Green DNA, 72 h; series mostly up to 7.21 µM. An excerpt: Plasmodium falciparum is a virulent malarial parasite that kills 1-2 million people worldwide each year. Malaria not only inflicts tremendous suffering and morbidity on the human population, but has dramatically influenced the course of civilization with profound sociological and economic implications (Shah, S. 2010). Transmitted by mosquitoes, the sporozoite form of the parasite enters the blood stream to infect hepatocytes, where they become merozoites that infect red blood cells (erythrocytes). Within erythrocytes, merozoites begin a […] cycle of growth and division, after which the parasite is released to infect new red blood cells. Gametocytes, which form within erythrocytes as well, circulate in the bloodstream and are ingested by the mosquito, thereby completing the life cycle (see CDC website). To profile malarial lines for differential chemical responses and to identify inhibitors of malarial growth, an assay that measures P. falciparum growth and replication within erythrocytes was employed. This assay uses a DNA binding fluorescent dye (SYBR Green) to detect parasite DNA following cell lysis. Because mature erythrocytes lack DNA, only Plasmodium-derived DNA is detected. The P. falciparum line cp250, derived from a malarial isolate from Cambodia, (Mu, J., et al. 2010) was added to the panel of lines, Dd2, HB3, 7G8 and GB4 in this study. Laboratory of Assay Development and Screening Technology [ADST] and NIH Chemical Genomics Center [NCGC] Boston University, Chemistry Department, Center for Chemical Methodology and Library Development [CMLD-BU] NIH National Institute of Allergy and Infectious Diseases [NIAID]
ADST Assay Protocol Summary: The 1536-well SYBR Green viability assay was based on the method of Bennett et al (2004) and described previously in 1536-well format (Yuan J., et al. 2009). For screening 3 ul culture medium was dispensed into 1536 well black clear bottom plates (Aurora Biotechnologies) using a Multidrop Combi (Thermo Fisher Scientific Inc.), 23 nL compounds in DMSO were added by a pin transfer (Cleveland, P.H. and Koutz, P.J, 2005) using a pin tool-based delivery system (Kalypsys), and 5 ul of erythrocytes infected with P. falciparum one of five lines (cp250, Dd2, HB3, 7G8 or GB4, 0.3% parasitemia, 2.5% hematocrit final concentration) were added. The plates were incubated at 37C in a humidified incubator in 5% CO2 for 72 h, and 2 ul lysis buffer (20 mM Tris HCl, 10 mM EDTA, 0.16% saponin, 1.6% triton X, 10X SYBR Green I (supplied as 10,000X final concentration by Invitrogen) was added to each well. The plates were mixed for 25 sec with gentle shaking and incubated overnight at room temperature in the dark. The following morning, fluorescence intensity at 485(14) nm excitation and 535(25) nm emission wavelengths was measured on an EnVision (Perkin Elmer) plate reader. Plate reads were normalized relative to the control inhibitor (0.29 uM artemisinin) and vehicle (DMSO) wells present on each plate and then corrected by an algorithm using vehicle-only control plates at the beginning and end of the compound plate stack. References Shah, S. (2010). The Fever: how malaria has ruled humankind for 500,000 years. New York, Sarah Crichton Books. CDC web site, http://www.cdc.gov/malaria/about/biology/index.html Mu, J., Myers, R.A., Jiang, H., Liu, S., Ricklefs, S., Waisberg, M., Chotivanich, K., Wilairatana, P., Krudsood, S., White, N.J., et Plasmodium falciparum genome-wide scans for positive selection, recombination hot spots and resistance to antimalarial drugs Nature Genetics 2010, 42, pp 268-271 Bennett TN, Paguio, M., Gligorijevic, B., Seudieu, C., Kosar, A. D., Davidson, E., and Roepe, P. D. Novel, rapid, and inexpensive cell-based quantification of antimalarial drug efficacy Antimicrobial Agents Chemother. 2004, 48(5): pp 1807-10 Yuan J, Johnson RL, Huang RL, Wichterman J, Jiang HY, Hayton K, Fidock DA, Wellems TE, Inglese J, Austin CP, Su XZ. […]
Background: In qHTS, concentration-response curves come from the screen itself.
Turning to `COC(=O)N1C2CC3(C)CC(=O)CC1(C)C3c1ccccc12` (stereo not given), the Potency entry was “inactive”.
Turning to `COc1ccc(C2=CC3=C(Br)C(=O)C(C)(O)C(=O)C3=CO2)cc1` (stereo not given), the Potency entry was “inactive”.
For the compound `CCCNC(=O)OC[C@H]1O[C@H](CCON=CC[C@@H]2C=C[C@H](OC(C)=O)[C@@H](COC(C)=O)O2)C=C[C@H]1Oc1ccc(OC)cc1`, the Potency entry was “inactive”.
On to `C[C@@H]1C[C@](C)(C(=O)c2ccc3c(c2)OCO3)C=C1c1ccc2c(c1)OCO2`, for which the Potency result was “inactive”.
Then `CCN1C(=NCc2ccc(OC)cc2)NC(c2cccc(C(F)(F)F)c2)C(C(=O)OC)=C1C` (stereo not given), with “inactive”.
`C[C@H](ON=C1[C@H]2CCn3c(=O)n(-c4ccccc4)c(=O)n3[C@@H]2[C@H](O)[C@@H]2O[C@H]12)c1cn([C@H](CO)Cc2ccccc2)nn1`: the Potency entry is “inactive”.
On to `COc1ccc(C=CNC(=O)Cc2ccc(OC)c(OC)c2)cc1`, for which the Potency entry was “inactive”.
Then `CCOC(=O)CN1C(=O)N[C@@H](c2ccccc2)[C@H](C(C)=O)[C@H]1C`, with “inactive”.
On to `C=CCN1c2ccccc2[C@]23C[C@@H](C(=O)OC)N(C(=O)Nc4ccccc4F)C2=NC(C(=O)OC)=C(C(=O)OC)[C@H]13`, for which the Potency entry was “inactive”.
Consider `COC(=O)CC=C[C@@H](C)[C@@H](Cc1ccccc1Br)OC`, for which the Potency result was “inactive”.
For the compound `C(#C[C@@H]1C=C[C@H]2OC(c3ccccc3)OC[C@H]2O1)c1ccccc1` (stereo not given in full), the Potency entry was “inactive”.
As for `CN1c2ccccc2[C@@]2(O)C(=O)[C@@]1(C)[C@@H]1C=CCC[C@H]12`, the Potency entry was “inactive”.
Turning to `COC(=O)CC=C[C@@H](C)[C@H](NC(=O)OCC(Cl)(Cl)Cl)c1ccccc1`, the Potency result is “inactive”.
Turning to `C=CC1=C2C=C(C3CC3)N(CC3CC3)C=C2C(=O)C(C)(OC(=O)c2ccco2)C1=O` (stereo not given), the Potency result was “inactive”.
With `C=CCOC(=O)C(C(=O)CC)[C@@H](NC(=O)OC)c1ccc(F)cc1` (stereo not given in full), the Potency result was “inactive”.
In the case of `C=CCN1c2ccccc2[C@]23C[C@@H](C(=O)OC)N(C(=O)c4cccs4)C2=NC(C(=O)OC)=C(C(=O)OC)[C@H]13`, the Potency entry is “inactive”.
Consider `COC(=O)C1=C(C(=O)OC)[C@@H]2N(C)c3ccccc3[C@@]23C[C@@H](C(=O)OC)N(C(=O)c2cc(C)oc2C)C3=N1`, for which the Potency entry is “inactive”.
Under `C=CCOC(=O)N[C@H](c1ccco1)C(C(C)=O)C(C)=O` stands “inactive”; under `C#CC[C@@]1(C(=O)OC)C=C[C@@H](C)[C@H](c2ccccc2Br)N1C(=O)C(F)(F)F`, “inactive”; under `COc1ccc2c(c1)[C@@]1(OCCC=C[C@@H]1C)C(=O)N2Cc1ccc(Br)cc1`, “inactive”.
For the compound `COc1ccc2c(c1)O[C@H](c1ccc3c(c1)OCO3)[C@@H](OC(=O)Nc1cc(OC)c(OC)c(OC)c1)C2=O`, the Potency entry was “inactive”.
Under `COc1ccc(-c2ccc3c(n2)CCCN3CC(O)CN2CCCc3nc(C)c(C)cc32)cc1` (stereo not given) stands “inactive”; under `CC(C)(C)OC(=O)NCCCC1=CC2=CC(=O)C(C)(O)C(=O)C2=CO1` (stereo not given), “inactive”.
For `CC1(OC(=O)C2CCCC2)C(=O)C=C2C=C(c3ccsc3)OC=C2C1=O` (stereo not given), the Potency entry was “inactive”.
Consider `C[C@@H](ON=C1[C@H]2CCn3c(=O)n(-c4ccccc4)c(=O)n3[C@@H]2[C@H](O)[C@@H]2O[C@H]12)c1cn([C@H](CO)Cc2ccccc2)nn1`, for which the Potency entry is “inactive”.
For `CCN1C(=O)NC(c2cccs2)C(C(=O)OC)=C1C` (stereo not given), the Potency entry was “inactive”.
Under `COC(=O)CC=C[C@@H](C)[C@H](OC)c1c(Br)ccc2c1OCO2` stands “inactive”; under `CC(=O)OC[C@H]1O[C@H](c2ccc(C(C)=O)cc2)C=C[C@H]1OC(C)=O`, “inactive”; under `Cc1ccc([S+](=O)([O-])N(c2ccccc2)[S+](=O)([O-])C(F)(F)F)cc1`, “inactive”.
Under `COC(=O)[C@H](Cc1ccccc1)NC(=O)O[C@@H]1C(=O)c2cc(Br)ccc2O[C@H]1c1ccc2c(c1)OCO2` stands “inactive”; under `COC(=O)C1=C(C(=O)OC)[C@@H]2N(C)c3ccccc3[C@@]23CCC(=O)N(Cc2ccco2)C3=N1`, “inactive”; under `COc1ccc([C@]23Cc4ccccc4[C@H](O2)C2=C(O3)C(=O)c3ccccc3C2=O)cc1`, 1.51 µM (active).
For `CC(Nc1oc(-c2ccccc2)nc1-c1ccccc1)c1ccccc1` (stereo not given), the Potency result is “inactive”.
With `COCCN1C(=O)N[C@@H](c2cccc(C(F)(F)F)c2)[C@H](C(C)=O)[C@H]1C`, the Potency entry is “inactive”.
Take `C=CCN1c2ccccc2[C@]23C[C@@H](C(=O)OC)N(C(=O)OCC)C2=NC(C(=O)OC)=C(C(=O)OC)[C@H]13`: the Potency entry is “inactive”.
Under `C=CCC1(c2ccccc2)Oc2ccccc2-c2nc3cc(Cl)c(Cl)cc3nc21` (stereo not given) stands “inactive”; under `CCCCCCCC#Cc1ccccc1C=NS(=O)c1ccc(C)cc1` (stereo not given), “inactive”; under `COC(=O)C1=C[C@]2(c3ccccc3C[C@H](OC)[C@@H]2C)[C@H]2C=C[C@H]1C2`, “inactive”.
In the case of `CCN1C(=NCc2ccc3c(c2)OCO3)NC(c2ccccc2)C(C(=O)OC)=C1C` (stereo not given), the Potency entry was “inactive”.
As to `CCc1cc2c(nc1CC)CCN(CCC(C)=NOC[C@@H](O)[C@H]1O[C@@H]3OC(C)(C)O[C@H]3[C@@H]1O)C2`, the Potency was 2.94 µM (active).
